# Numbering of substitutions follows the chain as printed.
# What was measured:
# Assay in all cases: MITOMI; MITOMI, 295 K (22 C); buffer, salt and pH not stated in the material; high values mean tight binding
# Conditions in all cases: protein: ivt; label: fluorescent; dsDNA, one strand shown
# [1] = molecular target: T1, MarA wild type (WQR) (Escherichia coli, UniProt P0ACH5 1-127)
# T1 sequence: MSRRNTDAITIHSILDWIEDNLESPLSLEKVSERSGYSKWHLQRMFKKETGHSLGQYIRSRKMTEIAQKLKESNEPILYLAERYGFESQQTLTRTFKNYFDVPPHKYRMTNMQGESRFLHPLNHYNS
# Outline: (§1)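 Each fluorescently labelled MarA protein variant, made by in vitro transcription and translation with the RTS E. coli HY kit plus tRNA-lys-bodipy-fl, was tested by MITOMI against 64 synthesized mar binding site variants. Protein and DNA fluorescence were read on Genepix at 295K. Association constants, measured by MITOMI, are reported for each site relative to the highest-affinity site for the same protein variant.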
# [2] = molecular target: T2, MarA RQR (Escherichia coli, UniProt P0ACH5 1-127, W40R)
# T2 sequence: T1 sequence with W40R
# Outline: as §1
# [3] = molecular target: T3, MarA RTR (Escherichia coli, UniProt P0ACH5 1-127, W40R;Q43T)
# T3 sequence: T1 sequence with W40R, Q43T
# Outline: as §1
# [4] = molecular target: T4, MarA SAR (Escherichia coli, UniProt P0ACH5 1-127, W40S;Q43A)
# T4 sequence: T1 sequence with W40S, Q43A
# Outline: as §1
# [5] = molecular target: T5, MarA TRR (Escherichia coli, UniProt P0ACH5 1-127, W40T;Q43R)
# T5 sequence: T1 sequence with W40T, Q43R
# Outline: as §1
Sequence,binding signal [1],binding signal [2],binding signal [3],binding signal [4],binding signal [5]
ATGAGACGTTTTGCTAAAT,0.307 Ka relative to the best site of the variant,0.0985 Ka relative to the best site of the variant,0.229 Ka relative to the best site of the variant,0.913 Ka relative to the best site of the variant,0.362 Ka relative to the best site of the variant
ATGGTGCGTTTTGCTAAAT,0.304 Ka relative to the best site of the variant,0.115 Ka relative to the best site of the variant,0.183 Ka relative to the best site of the variant,0.784 Ka relative to the best site of the variant,0.382 Ka relative to the best site of the variant
ATGTCCCGTTTTGCTAAAT,0.181 Ka relative to the best site of the variant,1 Ka relative to the best site of the variant,0.848 Ka relative to the best site of the variant,0.233 Ka relative to the best site of the variant,0.399 Ka relative to the best site of the variant
ATGCCACGTTTTGCTAAAT,0.646 Ka relative to the best site of the variant,0.243 Ka relative to the best site of the variant,0.223 Ka relative to the best site of the variant,0.379 Ka relative to the best site of the variant,0.497 Ka relative to the best site of the variant
ATGGTACGTTTTGCTAAAT,0.294 Ka relative to the best site of the variant,0.124 Ka relative to the best site of the variant,0.222 Ka relative to the best site of the variant,0.797 Ka relative to the best site of the variant,0.39 Ka relative to the best site of the variant
ATGAACCGTTTTGCTAAAT,0.224 Ka relative to the best site of the variant,0.104 Ka relative to the best site of the variant,0.204 Ka relative to the best site of the variant,0.776 Ka relative to the best site of the variant,0.379 Ka relative to the best site of the variant
ATGTGCCGTTTTGCTAAAT,0.245 Ka relative to the best site of the variant,0.134 Ka relative to the best site of the variant,0.201 Ka relative to the best site of the variant,0.236 Ka relative to the best site of the variant,0.407 Ka relative to the best site of the variant
ATGTGTCGTTTTGCTAAAT,0.284 Ka relative to the best site of the variant,0.132 Ka relative to the best site of the variant,0.231 Ka relative to the best site of the variant,0.282 Ka relative to the best site of the variant,0.424 Ka relative to the best site of the variant
ATGTATCGTTTTGCTAAAT,0.282 Ka relative to the best site of the variant,0.121 Ka relative to the best site of the variant,0.902 Ka relative to the best site of the variant,0.221 Ka relative to the best site of the variant,0.432 Ka relative to the best site of the variant
ATGAAACGTTTTGCTAAAT,0.124 Ka relative to the best site of the variant,0.0424 Ka relative to the best site of the variant,0.323 Ka relative to the best site of the variant,0.852 Ka relative to the best site of the variant,0.36 Ka relative to the best site of the variant
ATGTTTCGTTTTGCTAAAT,0.217 Ka relative to the best site of the variant,0.214 Ka relative to the best site of the variant,0.716 Ka relative to the best site of the variant,0.21 Ka relative to the best site of the variant,0.539 Ka relative to the best site of the variant
ATGAGCCGTTTTGCTAAAT,0.237 Ka relative to the best site of the variant,0.107 Ka relative to the best site of the variant,0.27 Ka relative to the best site of the variant,1 Ka relative to the best site of the variant,0.448 Ka relative to the best site of the variant
ATGGGTCGTTTTGCTAAAT,0.232 Ka relative to the best site of the variant,0.141 Ka relative to the best site of the variant,0.203 Ka relative to the best site of the variant,0.534 Ka relative to the best site of the variant,0.334 Ka relative to the best site of the variant
ATGACCCGTTTTGCTAAAT,0.32 Ka relative to the best site of the variant,0.701 Ka relative to the best site of the variant,0.63 Ka relative to the best site of the variant,0.573 Ka relative to the best site of the variant,0.379 Ka relative to the best site of the variant
ATGATACGTTTTGCTAAAT,0.279 Ka relative to the best site of the variant,0.108 Ka relative to the best site of the variant,0.208 Ka relative to the best site of the variant,0.962 Ka relative to the best site of the variant,0.498 Ka relative to the best site of the variant
ATGATTCGTTTTGCTAAAT,0.264 Ka relative to the best site of the variant,0.122 Ka relative to the best site of the variant,0.208 Ka relative to the best site of the variant,0.807 Ka relative to the best site of the variant,0.453 Ka relative to the best site of the variant

# — publication PMC3315485, “Probing the Informational and Regulatory Plasticity of a Transcription Factor DNA–Binding Domain”
